Screening data: PubChem, Broad Institute
aSyn UTR act: Activators via SNCA 5'UTR binding, MLPCN | actives 7.1% (n = 300,000) | alpha-synuclein 5'UTR reporter, activators screen | activity score, % (tested at 7.5 µM), hits read low | AID 1814, 2009; in the data active means activity score below about -60%
Large screens that a line does not name were inactive. Only a sample is shown.

Nc1n[nH]c(N)c1N=Nc1ccc(Cl)cc1Cl	aSyn UTR act -74
O=C(Nc1cccc([N+](=O)[O-])c1)C(=O)N1CCCCC1	aSyn UTR act -151
Clc1ccc(CSc2nnc3ccccn23)c(Cl)c1	aSyn UTR act -75
Cc1ccc(-c2csc(NC(=O)c3ccccc3F)c2C(=O)O)cc1	aSyn UTR act -102.2
O=c1[nH]c2ccccc2c2nc3ccccn3c12	aSyn UTR act -113.3
O=C(N/N=C/c1ccc(Cl)cc1)c1ccc2c(c1)OCO2	aSyn UTR act -396
C=CCN1C(=O)CS/C1=N\N=C\c1cccc([N+](=O)[O-])c1	aSyn UTR act -73
COc1ccc(Nc2cc(C)c3c(O)cccc3n2)cc1	aSyn UTR act -140.4
O=C(Nc1ccc2c(c1)C(=O)NC2=O)c1ccc2ncsc2c1	aSyn UTR act -62.6
Cc1nc(N)nc(N)c1/C=C/C(C)(C)c1ccc(Cl)cc1	none
CC(=O)c1cccc(NC(=O)COC(=O)c2ccccc2C)c1	aSyn UTR act -101.2
Clc1ccc(-n2ncc3c(NCCCn4ccnc4)ncnc32)cc1	aSyn UTR act -111.3
Cc1ccc(C(=O)NC(=S)NCC2CCCO2)cc1Br (stereo not drawn)	aSyn UTR act -154.6
CCCN1CCC(=O)N([C@H](CSc2ccc(OC)cc2)CC(C)C)CC1	aSyn UTR act -113
c1ccc2[nH]c(SCCN3CCOCC3)nc2c1	aSyn UTR act -78
O=C(c1ccc2oc(CCCc3ccccc3)nc2c1)N1CCCCC1CO (stereo not drawn)	aSyn UTR act -87
c1ccc(CNc2nc3ccccc3[nH]2)cc1	aSyn UTR act -78.5
Cn1ccs/c1=N\C(=O)Nc1ccccc1	aSyn UTR act -128
COCCn1c(C)cc(C(=O)CSc2ccc3ccccc3n2)c1C	aSyn UTR act -140.9
CC(=O)N(C1=C(Cl)C(=O)c2ccccc2C1=O)C1CCCCC1	none
Cc1ccc(C2=NCN(c3ccc(C(=O)O)cc3)C(=S)N2)cc1	aSyn UTR act -117
CCOc1ccc(-c2ccc(/C=C3/C(=N)N4C=CSC4=NC3=O)o2)c([N+](=O)[O-])c1	aSyn UTR act -72.0
Cc1nc(-c2ccc3c(c2)OCCCO3)cs1	aSyn UTR act -100
Cc1ccc(Nc2nc(CSc3n[nH]c(N)n3)cs2)cc1	aSyn UTR act -108
COC(=O)c1sc(NC(=O)COc2ccccc2)nc1C	aSyn UTR act -142.2
COc1ccc(/C=C/C(=O)N(C)C2CCCCC2)cc1Br	aSyn UTR act -92.3
O=C1CN(C(=S)NC(=O)c2ccc(-c3ccccc3)cc2)CCN1	aSyn UTR act -78.6
Cc1cc(C)n(C(=O)c2cc3sccc3[nH]2)n1	aSyn UTR act -82
COc1ccc(CN=C2NN=C(c3ccc(Cl)cc3)CS2)cc1	aSyn UTR act -103
CC1CCN(CC(CS(=O)(=O)c2ccc([N+](=O)[O-])cc2)N2CCC(C)CC2)CC1 (stereo not drawn)	aSyn UTR act -66
O=C(NC(Nc1nc2ccc([N+](=O)[O-])cc2s1)(C(F)(F)F)C(F)(F)F)c1ccccc1Cl	none
N#CC1=C2Sc3ccccc3N2CCCC1=O	aSyn UTR act -170.8
CCc1nnc(NC(=O)c2ccc3c(c2)C(=O)N(CC(C)C)C3=O)s1	aSyn UTR act -88
N#Cc1cccc(-c2nnc(SCc3ccccc3C#N)o2)c1	aSyn UTR act -65
Cc1nc(SCc2cccc(C(=O)O)c2)nc2c1CCCC2	none
CCCn1ncc2c(Nc3ccc(C)c(C)c3)ncnc21	aSyn UTR act -92
CC(C)c1ccccc1-n1c(SCC(=O)c2ccc3c(c2)NC(=O)CO3)nc2ccccc2c1=O	none
O=C(N/N=C/c1ccc2c(c1)OCO2)c1ccc(Br)o1	aSyn UTR act -250
Oc1ccc(COCc2ccccc2)c2cccnc12	none
N/C(=N\OC(=O)c1ccco1)c1ccccn1	aSyn UTR act -119
CCOc1ccc(/C=N/Nc2ccccc2)cc1	aSyn UTR act -75
Cn1nnnc1SCc1ccc(C(=O)Nc2ccccc2F)cc1	aSyn UTR act -86.2
O=C(Nc1cccc(F)c1)c1ccc(Br)o1	aSyn UTR act -65.7
O=C(Nc1ccc2c(c1)OCO2)c1cccc(F)c1	aSyn UTR act -183
C/C(=N\NC(=O)c1ccccc1)c1ccccc1F	aSyn UTR act -88.3
COc1cc(OC)cc(C(=O)Nc2ccc(-n3cnnn3)c(C)c2)c1	aSyn UTR act -93.2
Cc1nn(-c2ccccc2)c(C)c1/C=N/NC(=O)CSc1nnc(SCc2ccccc2Cl)s1	aSyn UTR act -71.3
Cc1ccc(Nc2nc(-c3ccc(F)cc3)cs2)nc1	aSyn UTR act -175
Nc1nc(CSc2ccccn2)nc(Nc2ccccc2)n1	aSyn UTR act -84.6
O=C(CCl)NN1C(=O)NC2(CCCCC2)C1=O	aSyn UTR act -76
O=C1c2ccccc2C(=O)N1CCOc1ccccc1Cl	aSyn UTR act -105
O=C(NC1CC1)c1cc2c(s1)-c1ccccc1OC2	aSyn UTR act -82.4
CC1(C)CC(=O)C/C(=N/Nc2nc3ccccc3s2)C1	aSyn UTR act -67
C/C(=N/NC(=O)c1ccc(Cl)s1)c1ccc(NC(=O)COc2ccc(Cl)cc2)cc1	aSyn UTR act -77
Brc1ccc(-c2ncc3ccccn23)cc1	aSyn UTR act -130
CCCOc1ccc(-c2c(=O)n(O)c3ccccc3[n+]2[O-])cc1	aSyn UTR act -176
CCOC(=O)c1c(C)[nH]c(C=Nc2ccc(OC)cc2)c1O	aSyn UTR act -96
COc1cccc2cc(C(=O)c3ccccc3)oc12	aSyn UTR act -131.6
COc1ccc2cc(CN(CC3CCCO3)C(=O)Nc3ccccc3OC)c(=O)[nH]c2c1 (stereo not drawn)	none
CN(CCc1ccccc1)C(=O)c1cc(COc2ccc(F)cc2Cl)on1	aSyn UTR act -82.2
COc1ccc(OCc2cc(C(=O)NC(C)c3csc(C)n3)no2)c(Cl)c1 (stereo not drawn)	aSyn UTR act -119
c1ccc(CN2CCC(Nc3nc(-c4ccccc4)nc4ccccc34)CC2)cc1	none
COC(=O)c1ccc(N)c(N=CC2=C(O)CC(C)(C)CC2=O)c1	aSyn UTR act -171.9
O=C(Nc1ccc2c(c1)OCCO2)c1ccc(CN2CCOCC2)cc1	aSyn UTR act -148
N#CCCN1CCN(C(=S)c2ccc(-c3cccc(Cl)c3)o2)CC1	aSyn UTR act -89
CC(C)(C)c1cc(NC(=O)c2cccs2)no1	aSyn UTR act -77
CC(C)(C)c1ccc(/C=C2\Oc3cc(O)ccc3C2=O)cc1	aSyn UTR act -69
Cc1cc([N+](=O)[O-])ccc1NC(=O)c1cccc(NC(=O)C(C)C)c1	aSyn UTR act -99
C=CCSc1nnc2nc3[nH]c4c(C)cccc4c3nn12	aSyn UTR act -74.6
N=C1C(c2nc(-c3ccc(Cl)cc3)cs2)=C(O)CN1NC(=O)c1ccc(O)cc1	aSyn UTR act -73
COc1ccc(-n2ncc3c(NCCCn4ccnc4)ncnc32)cc1	aSyn UTR act -122
COC(=O)CNc1c(-c2ccccc2)nc2ccc(Br)cn12	aSyn UTR act -69
Nc1cccc2c1C(=O)N(CCOc1ccc(F)cc1)C2=O	aSyn UTR act -118
COc1cc(/C=N/n2c(C)n[nH]c2=S)ccc1OCc1ccc(F)cc1	aSyn UTR act -114.5
CCOc1ccc(NC(=O)c2ccccc2OC)cc1	aSyn UTR act -140.5
C/C(=N\Nc1nc(C)cc(-c2ccccc2)n1)c1cccc(N)c1	aSyn UTR act -64
Cc1ccc(-c2nc(C(Cl)Cl)c3ccccc3n2)cc1	none
CN(C)/C=C/C(=O)c1cnc(-c2ccccc2)s1	aSyn UTR act -116
CCCSc1ccc(C(=O)Nc2ccc(F)cc2F)cn1	aSyn UTR act -87
CCn1c(=S)[nH]c2scc(-c3cccs3)c2c1=O	aSyn UTR act -72
Cn1ccs/c1=N\C(=O)Nc1cccc(C(F)(F)F)c1	aSyn UTR act -109.2
